Test results from the supplement of paper PMC9694430.
Where a name gives a salt, the structure may show the parent alone.

Tests used:
Test in all cases: thermal shift delta Tm vs DMSO control; higher = stronger stabilization (binding)
Settings in all cases: 12.5 µM; protein concentration 2 µM
LOC_OS02G45750-cb003 = test system: LOC_OS02G45750-cb003
Method in brief: (§1)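 Thermal shift values come from differential scanning fluorimetry on purified rice kinase domains made in E. coli, with melting temperatures obtained from Boltzmann fits. Samples of 19.5 μl held 2 μM kinase, 100 mM potassium phosphate pH 7.5, 150 mM NaCl, 10% glycerol, 5 × SYPRO Orange and compound in DMSO, and were heated from 25°C to 95°C at 0.05°C/s. Each shift is a triplicate mean relative to the DMSO-only protein sample.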

LOC_OS02G54510-cb004 = test system: LOC_OS02G54510-cb004
Method in brief: as §1

LOC_OS03G04050-cb001 = test system: LOC_OS03G04050-cb001
Method in brief: as §1

LOC_OS03G12390-cb001 = test system: LOC_OS03G12390-cb001
Method in brief: as §1

LOC_OS03G27990-cb004 = test system: LOC_OS03G27990-cb004
Method in brief: as §1

LOC_OS03G50450-cb001 = test system: LOC_OS03G50450-cb001
Method in brief: as §1

LOC_OS03G50810-cb003 = test system: LOC_OS03G50810-cb003
Method in brief: as §1

LOC_OS04G35114-cb001 = test system: LOC_OS04G35114-cb001
Method in brief: as §1

LOC_OS04G38480-cb003 = test system: T1, LOC_OS04G38480-cb003
T1 sequence (whole entry): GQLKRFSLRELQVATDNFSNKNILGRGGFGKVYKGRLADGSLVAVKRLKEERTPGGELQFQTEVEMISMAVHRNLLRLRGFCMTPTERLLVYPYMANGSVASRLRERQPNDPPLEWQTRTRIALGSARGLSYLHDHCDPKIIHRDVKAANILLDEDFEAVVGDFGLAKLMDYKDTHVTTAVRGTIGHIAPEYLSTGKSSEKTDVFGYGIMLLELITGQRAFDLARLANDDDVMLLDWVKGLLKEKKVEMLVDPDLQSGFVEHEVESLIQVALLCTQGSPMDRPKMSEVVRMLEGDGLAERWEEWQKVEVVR
Method in brief: as §1

LOC_OS04G41100-cb001 = test system: T2, LOC_OS04G41100-cb001
T2 sequence (whole entry): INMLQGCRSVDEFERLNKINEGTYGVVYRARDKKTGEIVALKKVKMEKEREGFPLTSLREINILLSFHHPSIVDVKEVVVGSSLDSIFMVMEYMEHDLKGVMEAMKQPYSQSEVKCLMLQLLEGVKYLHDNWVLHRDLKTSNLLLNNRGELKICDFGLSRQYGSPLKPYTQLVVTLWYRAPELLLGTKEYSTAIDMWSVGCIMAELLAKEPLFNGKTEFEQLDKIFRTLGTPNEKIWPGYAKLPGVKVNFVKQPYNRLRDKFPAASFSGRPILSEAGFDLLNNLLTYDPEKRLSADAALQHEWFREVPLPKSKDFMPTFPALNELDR
Method in brief: as §1
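Note: purified Escherichia coli-expressed rice kinase domain construct.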

| SMILES | thermal shift delta Tm (LOC_OS02G45750-cb003) [°C] | thermal shift delta Tm (LOC_OS02G54510-cb004) [°C] | thermal shift delta Tm (LOC_OS03G04050-cb001) [°C] | thermal shift delta Tm (LOC_OS03G12390-cb001) [°C] | thermal shift delta Tm (LOC_OS03G27990-cb004) [°C] | thermal shift delta Tm (LOC_OS03G50450-cb001) [°C] | thermal shift delta Tm (LOC_OS03G50810-cb003) [°C] | thermal shift delta Tm (LOC_OS04G35114-cb001) [°C] | thermal shift delta Tm (LOC_OS04G38480-cb003) [°C] | thermal shift delta Tm (LOC_OS04G41100-cb001) [°C] |
| --- | --- | --- | --- | --- | --- | --- | --- | --- | --- | --- |
| C[C@H]1CNC(=O)c2cnn3ccc(nc23)N[C@H](C)c2cc(F)ccc2O1 | 3.54 | 6.11 | 0.53 | 0.55 | 0.55 | 0.87 | 2.52 | 2.45 | 3.37 | 0.09 |
| CCOc1cc2ncc(C#N)c(Nc3ccc(F)c(Cl)c3)c2cc1NC(=O)/C=C/CN(C)C [Pelitinib (EKB-569)] | 4.93 | 0.37 | 0.32 | 0.42 | 3.2 | 0.73 | 1.15 | 5.5 | 0.56 | 0.56 |
| Nc1nc(N)c(N=O)c(OCC2CCCCC2)n1 | 0.64 | 0.21 | 0.46 | 3.99 | 2.79 | 0.35 | 0.92 | 1.13 | 1.28 | 0.59 |
| O=C(NOCC1CC1)c1ccc(F)c(F)c1Nc1ccc(I)cc1Cl | 0.27 | -0.05 | 1.06 | 0.75 | 0.28 | 0.46 | 0.83 | 0.12 | 1.28 | 0.9 |
| CC(C)(C)NS(=O)(=O)c1cncc(-c2cc(F)c3nc(N)nn3c2)c1 | 0.74 | 0.24 | 0.64 | 0.19 | 0.94 | 0.53 | 0.4 | 0.87 | 0.98 | 0.29 |
| CNC(=O)c1cc(Oc2ccc(NC(=O)Nc3ccc(Cl)c(C(F)(F)F)c3)cc2)ccn1 [Sorafenib Tosylate] | 2.62 | 1.95 | 0.83 | 1.41 | 0.39 | 0.77 | 1.06 | 0.98 | 2.2 | 1.53 |
| O=C(Nc1cccc(Cl)c1)Nc1ncc(CCNc2ncnc3ccsc23)s1 [SNS-314 Mesylate] | 0.93 | 0.38 | 1.02 | 1.77 | 0.36 | 0.82 | 0.75 | 1.73 | 2.48 | 1.12 |
| N#Cc1ccc(-c2c(-c3ncn[nH]3)sc(N3CCOCC3)c2C#N)c(F)c1 | 1.03 | 0.27 | 0.35 | 0.25 | 0.22 | 0 | 0.37 | 0.45 | 1.64 | 0.49 |
| C[C@@H](N)c1ccc(C(=O)Nc2ccnc3[nH]ccc23)cc1 | 1.52 | 0.39 | 0.7 | 0.27 | 0.76 | 0.85 | 0.77 | 1.23 | 2.01 | 0.85 |
| CCOc1cc(N2CCC(O)CC2)ccc1Nc1ncc2c(n1)N(C)c1ccccc1C(=O)N2C | -0.35 | -0.02 | 0.11 | 2.48 | -0.12 | 0.38 | 0.11 | 0.71 | 1.18 | 0.38 |
| CCCCCCCCCCCCc1ccc(S(=O)(=O)Nc2nncs2)cc1 | -1.65 | -0.17 | 0.7 | -0.22 | 0.29 | -0.07 | -0.06 | 0.41 | 0.58 | 0.45 |
| S=C(NCc1ccc2c(c1)OCO2)N1CCN(c2ncnc3c2oc2ccccc23)CC1 [Amuvatinib (MP-470)] | 0.86 | -2.11 | 0.55 | 0.66 | 0.56 | 0.69 | 0.68 | -0.04 | 0.39 | 0.47 |
| COc1cc2ncnc(Sc3nnc(C)s3)c2cc1OC | 2.63 | 0.34 | 0.71 | -0.23 | 0.56 | 0.5 | 0.54 | 2.86 | 0.54 | 0.9 |
| CC(C)(C)c1cc(NC(=O)Nc2ccc(Oc3ccnc4[nH]c(=O)cnc34)cc2F)n(-c2ccccc2)n1 | 8.1 | 3.28 | 0.21 | 4.04 | 0.22 | 0.17 | 2.66 | 0.44 | 2.2 | 7.51 |
| CC(C)c1cnn2c(NCc3ccccc3)cc(NCCCCCCN)nc12 | 0.67 | 0.22 | 0.33 | -0.19 | 0.14 | 0.34 | 0.19 | 0.56 | -0.44 | 0.32 |
| C[C@@H](Oc1cc(-c2cnn(C3CCNCC3)c2)cnc1N)c1c(Cl)ccc(F)c1Cl | 5.46 | 0.63 | 0.35 | 1.31 | 0.48 | 0.08 | 2.49 | 5.73 | 3.79 | 0.57 |
| Cn1cc(-c2ccc3nnc(Sc4ccc5ncccc5c4)n3n2)cn1 | 0.93 | 0.23 | 0.63 | -0.22 | 0.45 | 0.82 | 0.32 | 0.81 | 1.04 | 0.48 |
| C[S+]([O-])c1ccc(-c2nc(-c3ccc(F)cc3)c(-c3ccncc3)[nH]2)cc1 (stereo not given) | 1.21 | 0.81 | 1.08 | 0.78 | 0.58 | 0.08 | 0.32 | 1.35 | 1.26 | 1.23 |
| Cc1cn(-c2cc(NC(=O)c3ccc(C)c(Nc4nccc(-c5cccnc5)n4)c3)cc(C(F)(F)F)c2)cn1 [Nilotinib (AMN-107)] | 0.19 | 0.17 | 0.37 | 0.05 | 0.02 | 0.23 | 0.16 | -0.37 | 0.3 | 0.57 |
| Cn1cnc2c(F)c(Nc3ccc(Br)cc3Cl)c(C(=O)NOCCO)cc21 [Selumetinib (AZD6244)] | 0.34 | 0.31 | 0.26 | 0.11 | -0.04 | -0.25 | 0.02 | 0.24 | 0.38 | 0.75 |
